Results published in the supplement of paper PMC6555819.

System: THRa homodimer (NR concentration 90 nM)
Experiment: PBM binding z-score (relative to random genomic background probes); higher = stronger binding; sequences stand for … in GC…GCGATTGACAGCGTAGAATGAAGG
Procedure, shortened: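 Scanned fluorescence from custom Agilent 4×180K protein-binding microarrays was regression-normalized. Binding z-scores use random background probes as reference. Ligand-free nuclear receptor dimers were incubated on the arrays for 1 h and detected with antibodies against each partner (one per run).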

| Sequence | PBM binding z-score |
| --- | --- |
| TCTCGGAGGACACAAAGGTCAGAGCTTTCCAGAG | 0.913 |
| CGTTCAAGGTCAAAGGTCAGTGAAGAGATGACGG | 3.34 |
| CCAGACAGGTGAGAAGGTAACTCAGCCTCGATTA | 0.236 |
| TAGCCTAGGTCATACAGGGGCCAGTATAGAAAGC | 0.799 |
| CCTACTGGGCCATTCAGAGGTCAATGATCATATG | 1.32 |
| CCTACTGGGCCGTTCAGAGGTCATTGATCATATG | 1.42 |
| ATATGTAGGTTATCTGGGGTCATTCAGACTAGGC | 3.91 |
| GATACAGGGTCAGCTACAGGCCAGAGTATGGAAA | 0.162 |
| CAAACTAGGTCAAGAGGTCAAAGTTCGCTTCCCG | 2.78 |
| ATCGAAAGGTCCAAGGTGAGTATACCCACCCGAA | 0.653 |
| ATATGTAGGATAGCTGGGGTCATTCAGACTAGGC | 3.17 |
| TCGTGTAGGTTACGGGGGCATTCAGGGATGAAGA | 2.66 |
| CGAACTACGTCATCCAGGACAGTGAATACATTGA | 1.03 |
| CGTCAAAGATCAAGGTAACGTAACAGAAAGCAGC | 0.524 |
| CGAACTAGGTCAAGGACAGTAAATCTCCGCACGC | 2.01 |
| AATACAGGGTCACGAGGCCAGAGTAGGTACGAAT | 2.21 |
| TCTAGTTGGTCACGGAGGACACACACGACGGGTA | 1.27 |
| CGTCCAAGGTCAGCGGGTCAGTGAAAGCGACGTG | 2.34 |
| ACGCGGAGGACAAAGGTCAGAGCTACGCCAGTGA | 0.463 |
| CCTTACGGGTCACGTGGTTATAGCACGACGAGCG | 0.0729 |
| GGAACGAGGTCATTCGAGTTGATAGCATGGCGAT | 2.26 |
| TCTGCTAGGTCATCGATGGTCAGCTAATCTGCTA | 0.553 |
